Source: ChEMBL document CHEMBL3988442, “University of Dundee, Small-Polar-MMV Screening Library” (2021)
Among all 48,000 compounds or so, about 13,000 (27%) showed an effect of 50% or more. The list shows a part of the results.

system: Wolbachia pipientis; experiment: Anti-Wolbachia Cell-Based Screen; type: functional; set-up: scale not given: in the data most compounds retested in dose-response had high values; details: 5 µM

| Structure (SMILES) | Percent Effect |
| --- | --- |
| CC1(c2ccccc2)CCCN(Cc2cncn2C2CC2)C1 (stereo unspecified) | -17.5% |
| CCc1nnc(Nc2cc(C)nc(C3CCN(c4ncccn4)C3)n2)s1 (stereo unspecified) | 164.2% |
| O=C(CNC(=O)C1CC1)Nc1c(F)cccc1Oc1ccccc1 | -3.554% |
| CC(C)c1noc(CCCC(=O)N2CCN(C)CC2c2ccccc2)n1 (stereo unspecified) | 5.23% |
| CCCC(=O)NCc1cc(Br)c(OC)c(OC)c1 | -2.36% |
| COc1ncc(-c2cc(NCCN(C)C)nc3[nH]ccc23)c(OC)n1 | -3.716% |
| Cc1nnc(N2C[C@@H](OCCCn3cccn3)[C@H]3OCCC[C@H]32)s1.O=C(O)C(F)(F)F.O=C(O)C(F)(F)F | 12.15% |
| CN1CCC(Cc2nc(-c3cnccn3)n(Cc3ccccc3)n2)CC1 | 21.66% |
| CCOCC1CN(C(=O)[C@H]2CCCO2)Cc2nnn(CC3CC3)c21 (stereo partly specified) | 0.1287% |
| COCCN1CCC(CN(CC2CCCO2)C(=O)COC)CC1 (stereo unspecified) | -4.712% |
| c1cnc(-c2nc(CN3CCCC(Cn4cncn4)C3)cs2)nc1 (stereo unspecified) | 1.551% |
| CCc1nc(CNc2ccc(-c3nc(C4CC4)no3)cn2)no1 | -0.6483% |
| CCn1ccnc1S(=O)(=O)Cc1ccc(C(N)=O)cc1 | -8.81% |
| Cc1cc(CN(C)C(=O)NC2CCN(Cc3ccccc3)C2)no1 (stereo unspecified) | -11.75% |
| O=C(NCCN1CCC(c2cccs2)CC1)Nc1cccs1 | -15.35% |
| Cn1cnnc1S(=O)(=O)C1CCN(S(=O)(=O)c2ccc(F)c(Cl)c2)CC1 | -4.538% |
| CCCn1[nH]cc/c1=N\C(=O)CN1CCOC(Cn2cc(C)cn2)C1 (stereo unspecified) | 12.63% |
| O=C(O)CC(O)(CC(=O)O)C(=O)O.c1cnc2[nH]nc(C3CCN(Cc4ccsc4)CC3)c2c1 | 113.3% |
| CCn1c(C)cc(C(=O)N2CCCC(n3ccnc3C)C2)c1C (stereo unspecified) | 101.9% |
| c1cncc(CCc2nc(C3CC3)nn2-c2ccc3c(c2)OCCO3)c1 | -5.22% |
| O=C(Nc1cnn(CC(=O)N2CCCCO2)c1)c1ccsc1 | 8.582% |
| Nc1cc(N2CCCC2c2cnccn2)ncn1 (stereo unspecified) | -4.526% |
| NCC1CCN(c2nc(C3CCCC3)nc3c2CCNCC3)C1 (stereo unspecified) | 9.164% |
| O=C1CO[C@@H]2CN(S(=O)(=O)c3ccccc3F)C[C@H]2N1 | 96.68% |

| Structure (SMILES) | Percent Effect |
| --- | --- |
| O=C(Cc1ccc(F)c(F)c1)NC1COc2ccccc2C1=O (stereo unspecified) | -17.04% |
| Cc1nc(CN2C(=O)COC3(CCN(C(N)=O)CC3)C2C)cs1 (stereo unspecified) | 117.7% |
| O=C(NCC1CC1)[C@@H]1CC[C@@H]2[C@@H](CCN2Cc2ccc(F)c(F)c2)O1.O=C(O)C(F)(F)F | 110.1% |
| Cc1ccn(CCNc2ncnc3c2CCN(Cc2ncc[nH]2)CC3)n1 | 5.519% |
| COc1ccc(CC(=O)N2CCCC(c3nncn3C)C2)cc1 (stereo unspecified) | -3.253% |
| CN(C)Cc1nn(C)c2c1CCN(S(=O)(=O)c1cccs1)C2 | 12.48% |
| N#Cc1cccnc1N1CCC(Nc2ccccc2)C1 (stereo unspecified) | 96.82% |
| COc1ccccc1OC1CCN(C(=O)CCCN2CCOCC2)CC1 | 10.26% |
| O=S(=O)(CCCc1ccccc1)Cc1nnnn1C1CC1 | -8.499% |
| O=C(c1ccc2[nH]ccc2c1)N1CCn2cnc(COCC3CC3)c2C1 | -3.31% |
| CN(C)CCn1nc(C2CCN(Cc3ccccc3)C2)c2cccnc21 (stereo unspecified) | 91.7% |
| COc1cc(C(=O)O)ccc1OCC(=O)NCCc1ccccc1 | 92.84% |
| CNC(=O)N1CCC2(COCc3c(C)nc(NCc4ccco4)nc32)C1 (stereo unspecified) | -16.5% |
| O=C(CCCOCc1ccccc1)N1CCCC1c1ccccn1 (stereo unspecified) | -5.136% |
| O=C(O)Cn1ccc(=O)c2ccc(Cl)cc21 | 126.4% |
| CC1CN(C(=O)c2cc[nH]c(=O)c2)c2ccccc21 (stereo unspecified) | 6.091% |
| COc1ccc(CNCCc2cccc(C(N)=O)c2)cc1C | -2.965% |
| CCCc1nc(Cn2c(=O)n(C)c3ccccc32)no1 | -1.157% |
| CCc1ccc(C2c3nc[nH]c3CCN2Cc2nccn2CC)nc1 (stereo unspecified) | 105% |
| Cc1[nH]c(=O)sc1S(=O)(=O)N1CCCC1C(=O)NC1CC1 (stereo unspecified) | 0.9374% |
| COc1ccc(C(=O)NS(=O)(=O)c2ccc(CNC(C)=O)s2)cc1 | -0.9731% |
| O=C(Nc1cccnc1)NC1CCN(c2ccccc2OC(F)F)C1 (stereo unspecified) | -19.82% |
| Cc1ccc(F)c(OC2CCCN(c3cnn(C)c3)C2=O)c1 (stereo unspecified) | -6.274% |
| c1cc(CN2CCC(CCn3cccn3)CC2)cc(Cn2cccn2)c1 | -8.775% |

| Structure (SMILES) | Percent Effect |
| --- | --- |
| Cc1nn(C(C)C)c(C)c1CN1CCC(c2cc(C(C)C)n[nH]2)CC1 | 4.458% |
| COc1ccc(CNC(=O)CCc2nnc3ccccn3c2=O)cc1 | 126.1% |
| O=C(NC[C@H]1OC[C@@H](NCc2ccccn2)[C@@H]1O)N1CCOCC1 | -13.39% |
| C1CCC(OCCN2CCN(CCOC3CCCCC3)CC2)CC1 | 16.33% |
| Cc1ccc(CN(C)Cc2ncc(C(C)(C)C)o2)o1 | 106.2% |
| N#Cc1ccc(C(=O)N2CCCSCC2CN2CCCC2)cc1 (stereo unspecified) | 107.8% |
| CCc1noc(C)c1C(=O)N1CCCN(Cc2csc(C)n2)CC1 | 18.09% |
| CC(C)N(Cc1nc2c(cnn2C)c(=O)[nH]1)c1ccccc1 | -5.677% |
| O=C(O)c1ccccc1-c1c(-c2ccccc2)ncn1CC1CCCO1 (stereo unspecified) | -2.227% |
| CN1CC(C(=O)NC(C)(C)C)CC1=O (stereo unspecified) | 0.8346% |
| O=C(C1CN(c2ncc(F)cn2)CC12CCOCC2)N1CC=CC1.O=C(O)C(F)(F)F (stereo unspecified) | -11.35% |
| CCn1cncc1Cn1cccc(C(F)(F)F)c1=O | 2.585% |
| CNC(=O)C1Cc2ccccc2CN1CCCc1ccccc1 (stereo unspecified) | -8.054% |
| CN(Cc1noc2c1CCCC2)C(=O)C1Cc2ccccc2CN1C (stereo unspecified) | 9.151% |
| Cc1nc(NC(=O)NC2CC(=O)N(C(C)C)C2)nn1C(C)C (stereo unspecified) | -10.65% |
| NC(=O)Nc1cccc(F)c1C(=O)NC1CCCC1 | 2.904% |
| NC(=O)COc1ccc(CNC(=O)CN2CCc3ccccc32)cc1 | -10.38% |
| Cn1cc(Br)cc(NC(=O)CC2CCC2)c1=O | 5.375% |
| CN(CCc1cn[nH]c1)C(=O)CCc1ccc(Cl)cc1 | 144.4% |
| CCc1cn[nH]c1C1CCN(C(=O)c2cccc(O)c2C)CC1 | -3.715% |
| CCOc1cc(=O)n2c(c1C(=O)OCc1ccc(F)cc1)CCCC2 | 95.56% |
| CC[C@H](C)[C@H](N)C(=O)N1CC(=O)c2sc(NC3CCCCC3)nc2C1 | 89.49% |
| O=C(c1cccnc1SC/C=C/c1ccccc1)N1CC[C@H](O)C1 | 8.97% |
| CSCC(=O)Nc1ncn(Cc2cccc(Br)c2)n1 | 13.99% |

| Structure (SMILES) | Percent Effect |
| --- | --- |
| O=C(NCc1ccccn1)Nc1ccc2[nH]nnc2c1 | -4.844% |
| CCc1noc(C(C)N2CCOCC2)n1 (stereo unspecified) | 1.305% |
| O=C(CCN1C(=O)CCC1=O)Nc1ccc(Oc2ccc(Cl)cc2)nc1 | -10.42% |
| CCOCCCNC(=O)CN(c1ccc(C)c(C)c1)S(C)(=O)=O | 99.16% |
| Cc1noc([C@@]23CCO[C@@H]2CCN(C(=O)c2cc(C)c(C)s2)C3)n1 | 6.303% |
| CN(C)CCCn1ccnc1C1CCN(C(=O)Cc2cccnc2)CC1 | -18.68% |
| COCCn1ccc(NC(=O)Nc2ccccn2)n1 | 7.746% |
| O=C(NC1CC1)[C@H]1C[C@H]2OCC[C@H]2N(Cc2cccc3ccccc23)C1.O=C(O)C(F)(F)F | -4.229% |
| CCC(C)Nc1ccc2c(c1)C1(CCOCC1)C(=O)N2c1ccccc1 (stereo unspecified) | 13.06% |
| CS(=O)(=O)N1C[C@H]2N(c3ncccn3)CCC[C@@]2(C(=O)NCC2CC2)C1 | 106.2% |
| Cc1cc(C)n(-c2ccc(NCCNS(=O)(=O)c3ccccc3)nn2)n1 | 5.574% |
| CC(C)N1CC(C(=O)NC(C)(C)CNC(=O)OC(C)(C)C)CC1=O (stereo unspecified) | 16.31% |
| Cc1cccc(COC[C@@H]2CC[C@H]3[C@H](CCN3Cc3ccco3)O2)n1.O=C(O)C(F)(F)F.O=C(O)C(F)(F)F | -8.217% |
| Cc1occc1C(=O)NC1CCN(C(=O)Nc2cccnc2)CC1 | 26.57% |
| CCN(C(=O)CN1CCC(c2n[nH]c(C3CC3)n2)CC1)C1CC1 | 20.34% |
| Cc1cc(CN2CCC(N(C)Cc3nnc(C4CC4)n3C)C2)on1 (stereo unspecified) | 124.1% |
| Cl.c1cnc(Nc2cc(CCC3CCCNC3)ccn2)cn1 (stereo unspecified) | 75.77% |
| CCCn1ncc(CN(Cc2cccnc2)Cc2ccsc2)c1C | -8.215% |
| CCC1CN(CC(=O)NCC(C)C)CCO1 (stereo unspecified) | 14.46% |
| Cc1nc(N2CCOCC2)nc2c1CCN(C(=O)NC1CCCC1)CC2 | 25.82% |
| O=C(O)C(F)(F)F.c1csc(CN2C[C@H](OCC3CCOCC3)[C@H]3COC[C@H]32)n1 | 78.63% |
| O=C(O)c1cncc(Cc2cccc(F)c2)c1 | 136.9% |
| COc1ccc(CN2C[C@@H]3OCC(=O)N(Cc4nccn4C)[C@@H]3C2)cc1 | -2.723% |
| Cc1ccc(Oc2cc(CN)ccn2)cc1C.Cl | 95.86% |
